The record followed here is PubChem BioAssay (NCATS).

Experiment [1] addresses M-phase phosphoprotein 8 (Homo sapiens) (UniProt Q99549). Description: qHTS Validation Assay for Inhibitors for MPP8 Chromodomain Interactions with Methylated Histone Tails (AID 488949).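 Also: AlphaScreen signal from MPP8 chromodomain bound to biotinylated H3K9me3 peptide; top concentration of the series differs between compounds; % is scaled to controls: 0 for no effect and ±100 for the full control effect; nearly all actives have a fitted effect of over 55% in size.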 An outline of the steps:
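AlphaScreen proximity signal from streptavidin donor and Ni-chelate acceptor beads (10 ug/mL each) reported binding of MPP8 to trimethyl-K9 H3(1-18) peptide, both at 50 nM. The complex formed 30 min before a 30 min compound exposure at room temperature, in PBS pH 7.4.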

The target in experiment [2] is Chromobox protein homolog 1 (Homo sapiens) (UniProt P83916). Description: qHTS Validation Assay for Inhibitors of HP1-beta Chromodomain Interactions with Methylated Histone Tails (AID 488953).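 Also: loss of AlphaScreen luminescence from HP1-beta binding biotinylated H3K9me3 peptide; series mostly up to about 110 µM; % is scaled to controls: 0 for no effect and ±100 for the full control effect; nearly all actives have a fitted effect of over 50% in size.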 In short, it runs like this:
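AlphaScreen proximity readout: streptavidin donor and Ni-chelate acceptor beads, 10 ug/mL final, 30 min dark, RT. Complex of 50 nM HP1-beta and 50 nM b-H3(1-18)K9me3 formed 30 min, then compound-treated 30 min; PBS pH 7.4/0.01% Tween-20.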

In experiment [3] the target is Methanococcus maripaludis chaperonin (MmCpn) (UniProt Q6LX38). Description: High-Throughput Screening for Modulators of Cytosolic Chaperonin Activity: MmCpn Primary Screen (AID 488978).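 Also: 50 nM MmCpn enzyme hydrolysing 30 µM ATP at 37 °C; 0% is about no effect.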 In short, it runs like this: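 ATPase activity of 50 nM MmCpn was assayed with 30 uM ATP, 10 minutes at 37C, after a 5 min compound preincubation at room temperature. ADP production was read as HTRF emission at 590 and 665 nm.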

The target of experiment [4] is Transient receptor potential cation channel subfamily V member 1 (Homo sapiens) (UniProt Q8NER1). Nature of the experiment: HTS Assay for Compounds that Act as Enhancers of the Vanilloid Receptor 1 (AID 488979). Also: 0% is about no effect. An outline of the steps: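 Calcium influx kinetics via Fluo-8 (480/520 nm) in TRPV1-expressing cells, 2000/well cultured overnight at 35.5C. Compound-alone read 3 min (agonist phase), followed by EC20 capsaicin challenge for 2 min (enhancer phase).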

The target of experiment [5] is Thyrotropin receptor (Homo sapiens) (UniProt P16473). Description: qHTS Assay for Antagonists of the Thyroid Stimulating Hormone Receptor (AID 488980). Also: series mostly up to about 58 µM; 0% is about no effect. In short, it runs like this: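 Inhibition of cAMP raised by EC80 TSH (4 nM final) was read by HTRF, with lysate cAMP competing against cAMP-d2 for cryptate antibody after 30 min at room temperature. The cells were transfected HEK293 held in phosphodiesterase inhibitor RO 20-1724 at 70 uM.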

The target of experiment [6] is D(1A) dopamine receptor (Homo sapiens) (UniProt P21728). Description: HTS Assay for Allosteric Agonists of the Human D1 Dopamine Receptor: Primary Screen for Agonists (AID 488981). Also: 0% is about no effect. An outline of the steps:
(§1)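 Calcium flux in an inducible, force-coupled HEK293 Trex D1 line (overnight at 30 C): agonist mode is the 180 s kinetic read after compound; potentiator mode is the following 180 s read after dopamine at EC20.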

Experiment [7] shares this target. Description: HTS Assay for Allosteric Agonists of the Human D1 Dopamine Receptor: Primary Screen for Potentiators (AID 488982). Also: potency is read from the fitted curve at half-maximal effect. An outline of the steps: as §1
Experiment [8] shares this target. Nature of the experiment: HTS Assay for Allosteric Agonists of the Human D1 Dopamine Receptor: Primary Screen for Antagonists (AID 488983).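 Also: calcium flux response to an EC80 dopamine challenge measured with no-wash dye; % is scaled to controls: 0 for no effect and ±100 for the full control effect; nearly all actives have a fitted effect of over 65% in size.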 An outline of the steps:
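Calcium flux readout, no-wash dye, inducible HEK293 T-REx D1 line (force-coupled). Compound added after 10 s baseline, 180 s kinetic read; then dopamine at EC80, further 180 s read.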

Experiment [9] in a line: Validation screen for small molecules that induce genotoxicity in human embryonic kidney (HEK293T) cells expressing luciferase-tagged ELG1 (AID 493106). Also: 0% is about no effect. An outline of the steps:
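qHTS format; 2,000 HEK293T ELG1-luc cells/well; 23 nL compound via pin tool; 16 hr, 37 °C/5% CO2; ONE-Glo, 30 min RT; luminescence read.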

For experiment [10], the target named is ATPase family AAA domain-containing protein 5 (Homo sapiens) (UniProt Q96QE3). Nature of the experiment: Validation screen for small molecules that inhibit ELG1-dependent DNA repair in human embryonic kidney (HEK293T) cells expressing luciferase-tagged ELG1 (AID 493107). Also: nearly all actives have a fitted effect of over 70% in size. Also: potency is read from the fitted curve at half-maximal effect. An outline of the steps:
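ELG1-luciferase HEK293T reporter; 5-fluorouridine + compound/DMSO, 16 hr, 37 °C, 5% CO2; ONE-Glo 30 min RT; luminescence read, qHTS format.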

The nature of experiment [11]: Nrf2 qHTS screen for inhibitors: Validation (AID 493153; active = well fitted inhibition curve with a large enough effect in the main read-out, with a control signal flat, not every such curve was filed as active). The conditions noted are these: Potency: luciferase luminescence; viability change: measured here: cytotoxicity max response. An outline of the steps:
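Concentration-response test in A549 ARE_Fluc reporter cells (5% FBS OPTI-MEM), compound exposure 18-24 h at 37°C, 5% CO2. Cell viability measured first by CellTiter-Fluor fluorescence; ARE-driven luciferase luminescence then measured as Nrf2 activity.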

Experiment [12] is described as follows: qHTS for Inhibitors of Cell Surface uPA Generation: Validation Assay (AID 493164).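 Also: RAW 264.7 macrophage cells exposed to compound for 18 h; 0% is about no effect.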 In short, it runs like this:
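Compounds are titrated over seven points (2.45 nM–38.3 uM final) onto pre-plated RAW 264.7 cells and incubated for 18 h. Retained intracellular ATP, measured with ATP-Lite, indicates blocked lethal factor entry.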

Experiment [13] deals with Galactokinase (Homo sapiens) (UniProt P51570). Description: qHTS Validation Assay for Inhibitors of Human Galactokinase (GALK) (AID 493189). Also: 0% is about no effect. An outline of the steps: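 Inhibition was measured as remaining ATP, detected by luciferase luminescence after a 1 h room-temperature reaction. Final conditions: 5 nM GALK, 100 uM galactose, 35 uM ATP, pH 8.0 HEPES buffer.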
Chain of Galactokinase (Homo sapiens) (P51570 whole entry, looked up): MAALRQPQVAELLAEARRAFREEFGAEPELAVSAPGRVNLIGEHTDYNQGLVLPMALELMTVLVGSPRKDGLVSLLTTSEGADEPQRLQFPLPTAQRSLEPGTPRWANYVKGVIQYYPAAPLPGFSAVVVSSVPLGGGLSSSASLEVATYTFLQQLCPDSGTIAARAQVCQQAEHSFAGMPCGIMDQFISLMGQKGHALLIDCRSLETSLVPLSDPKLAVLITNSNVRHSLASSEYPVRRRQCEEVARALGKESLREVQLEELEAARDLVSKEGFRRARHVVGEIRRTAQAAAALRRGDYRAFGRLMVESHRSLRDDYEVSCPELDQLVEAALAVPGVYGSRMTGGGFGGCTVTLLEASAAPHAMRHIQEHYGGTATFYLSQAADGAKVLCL
Experiment [14] in a line: Validation screen for small molecules that induce DNA re-replication in SW480 colon adenocarcinoma cells (AID 504364). Also: 0% is about no effect. In short, it runs like this:
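Read-out: total Hoechst intensity of nuclei by fluorescence scanning imager; hits raise the fraction of nuclei with elevated DNA content. Cells received compound for 48 hr at 37 C before a 40 min stain.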

Experiment [15] concerns the target Phosphoglycerate kinase, glycosomal (Trypanosoma brucei brucei) (UniProt P07378). Description: qHTS Validation Assay to Find Inhibitors of Phosphoglycerate Kinase (AID 504547).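 Also: control wells lack PGK and mark full inhibition.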 In short, it runs like this: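 Luminescence end-point (Kinase-Glo Plus, 10 min) after a 60 min room-temperature coupled reaction. GAPDH at 100nM final supplies 1,3-BPG to PGK. Buffer: 100mM TEA pH 7.6, 5mM MgCl2, 0.01% Tween-20. Wells lacking PGK served as controls.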

Experiment [16] concerns the target phosphoglycerate mutase (Leishmania major) (UniProt Q4Q090). Description: qHTS Validation Assay to Find Inhibitors of Phosphoglycerate Mutase (AID 504548). Also: series mostly up to about 58 µM; % is scaled to controls: 0 for no effect and ±100 for the full control effect. In short, it runs like this:
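Lm PGAM 1.25nM final; 100 mM TEA pH 7.6, 5 mM MgCl2, 0.01% Tween-20; 45 min RT; Kinase-GloPlus, 10 min; end-point luminescence. Enzyme-free wells as negative controls.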

Experiment [17] deals with Ubiquitin carboxyl-terminal hydrolase 1 (Homo sapiens) (UniProt O94782). Nature of the experiment: Inhibitors of USP1/UAF1: Pilot qHTS (AID 504865).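 Also: rhodamine fluorescence freed from ubiquitin-rhodamine substrate followed over time; top concentration of the series differs between compounds; % is scaled to controls: 0 for no effect and ±100 for the full control effect; nearly all actives have a fitted effect of over 35% in size.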 An outline of the steps: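 Deubiquitinase activity followed as kinetic rhodamine fluorescence release from 150 nM Ub-Rho. 1 nM USP1/UAF1 with compound, after 15 min room-temperature preincubation, in HEPES pH 7.8 buffer containing TCEP, EDTA, BSA and Tween-20.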

The target of experiment [18] is Thyrotropin-releasing hormone receptor (Homo sapiens) (UniProt P34981). Description: qHTS for Small Molecule Agonists and Allosteric Enhancers of Human TRH Receptor: Validation Screen for Agonists (AID 493127;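 active = calcium activation more than 3 SD above the typical response in the agonist read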;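 also: intracellular calcium rise by fluo-8 fluorescence before TRH EC20 addition; 0% is about no effect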). The conditions noted are these: TRH receptor agonist cell assay; at 2 µM; stronger effect = higher value. An outline of the steps: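 Read-out: intracellular calcium release measured kinetically by FDSS (fluo-8, ex 480/em 530 nm), 1 reading/s after a 10-cycle baseline. TRHR cells, 2000/well, cultured 18 h at 33.5C, dye-loaded at room temp. Compound-evoked positive calcium signal flags agonists.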
Chain of Thyrotropin-releasing hormone receptor (Homo sapiens) (P34981 whole entry, looked up): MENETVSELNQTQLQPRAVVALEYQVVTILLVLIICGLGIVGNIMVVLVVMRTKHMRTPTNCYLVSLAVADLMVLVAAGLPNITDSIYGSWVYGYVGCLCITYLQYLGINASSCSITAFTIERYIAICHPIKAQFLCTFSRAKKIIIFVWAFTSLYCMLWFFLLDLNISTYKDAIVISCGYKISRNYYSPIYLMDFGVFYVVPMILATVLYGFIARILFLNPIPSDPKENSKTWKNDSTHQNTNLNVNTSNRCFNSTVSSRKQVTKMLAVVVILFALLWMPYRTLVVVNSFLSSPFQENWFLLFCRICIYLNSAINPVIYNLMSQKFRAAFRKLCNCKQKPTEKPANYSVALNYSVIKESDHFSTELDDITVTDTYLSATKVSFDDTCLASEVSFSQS

Experiment [19] deals with Peptidyl-prolyl cis-trans isomerase NIMA-interacting 1 (Homo sapiens) (UniProt Q13526). Description: qHTS Validation Assay to Find Inhibitors of Pin1 (AID 504536; active = well fitted inhibition curve with a large enough effect in the polarisation, with a control signal flat, not every such curve was filed as active; the % refers to the polarisation;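 also: 0% = full Pin1 enzyme wells and -100% = no-enzyme wells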). In short, it runs like this: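 Fluorescence polarization competition: compounds (titration) displace HiFluor-488-labeled Pin1-1b peptide from Pin1 (0.3 uM final) in pH 7.5 HEPES buffer with DTT, 10 min at room temperature; %Activity normalized to no-enzyme wells, curves fitted.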
Chain of Peptidyl-prolyl cis-trans isomerase NIMA-interacting 1 (Homo sapiens) (Q13526 whole entry, looked up): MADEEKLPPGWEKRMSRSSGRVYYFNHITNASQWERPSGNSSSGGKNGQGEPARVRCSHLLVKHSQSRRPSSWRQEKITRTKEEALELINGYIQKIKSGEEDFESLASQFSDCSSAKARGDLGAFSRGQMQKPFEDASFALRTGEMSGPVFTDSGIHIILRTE

Experiment [20] concerns the target ATP-dependent 6-phosphofructokinase (Trypanosoma brucei brucei) (UniProt O15648). Nature of the experiment: qHTS Assay to Find Inhibitors of T. brucei phosphofructokinase: hit validation (AID 492961).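 Also: luminescence reports ADP formed as PFK phosphorylates fructose-6-phosphate with ATP; series mostly up to about 51 µM; % is scaled to controls: 0 for no effect and ±100 for the full control effect.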 In short, it runs like this: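 In this biochemical qHTS validation, titrated compounds were tested against 1.25 nM PFK with 0.1 mM ATP and 0.5 mM F6P. Percent activity came from controls lacking or containing enzyme.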

Results filed as inconclusive are left out. The source made the active and inactive calls. Unless noted, calls follow the shape of the dose curve; as a rule, active = well fitted curve in the direction sought with a large enough effect; inconclusive = small, poorly fitted or top-dose-only effect, or another doubt; inactive = no such curve, though single readings can be large; an effect the other way counts as inactive or inconclusive.

Chain of ATP-dependent 6-phosphofructokinase (Trypanosoma brucei brucei) (O15648 whole entry, looked up): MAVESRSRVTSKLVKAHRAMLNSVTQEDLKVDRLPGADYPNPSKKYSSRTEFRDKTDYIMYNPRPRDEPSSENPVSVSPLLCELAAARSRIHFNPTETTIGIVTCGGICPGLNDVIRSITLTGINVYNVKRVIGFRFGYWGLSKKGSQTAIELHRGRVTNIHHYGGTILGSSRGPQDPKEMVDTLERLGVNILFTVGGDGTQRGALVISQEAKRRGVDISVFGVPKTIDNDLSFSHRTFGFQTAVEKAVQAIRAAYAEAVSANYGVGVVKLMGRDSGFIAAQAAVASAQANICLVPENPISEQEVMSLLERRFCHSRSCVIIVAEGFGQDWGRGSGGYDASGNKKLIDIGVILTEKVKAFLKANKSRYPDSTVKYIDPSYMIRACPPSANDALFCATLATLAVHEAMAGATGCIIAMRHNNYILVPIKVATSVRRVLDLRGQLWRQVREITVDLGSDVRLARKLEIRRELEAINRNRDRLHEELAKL
Chain of ATPase family AAA domain-containing protein 5 (Homo sapiens) (Q96QE3 whole entry, looked up, the tested form may be a part): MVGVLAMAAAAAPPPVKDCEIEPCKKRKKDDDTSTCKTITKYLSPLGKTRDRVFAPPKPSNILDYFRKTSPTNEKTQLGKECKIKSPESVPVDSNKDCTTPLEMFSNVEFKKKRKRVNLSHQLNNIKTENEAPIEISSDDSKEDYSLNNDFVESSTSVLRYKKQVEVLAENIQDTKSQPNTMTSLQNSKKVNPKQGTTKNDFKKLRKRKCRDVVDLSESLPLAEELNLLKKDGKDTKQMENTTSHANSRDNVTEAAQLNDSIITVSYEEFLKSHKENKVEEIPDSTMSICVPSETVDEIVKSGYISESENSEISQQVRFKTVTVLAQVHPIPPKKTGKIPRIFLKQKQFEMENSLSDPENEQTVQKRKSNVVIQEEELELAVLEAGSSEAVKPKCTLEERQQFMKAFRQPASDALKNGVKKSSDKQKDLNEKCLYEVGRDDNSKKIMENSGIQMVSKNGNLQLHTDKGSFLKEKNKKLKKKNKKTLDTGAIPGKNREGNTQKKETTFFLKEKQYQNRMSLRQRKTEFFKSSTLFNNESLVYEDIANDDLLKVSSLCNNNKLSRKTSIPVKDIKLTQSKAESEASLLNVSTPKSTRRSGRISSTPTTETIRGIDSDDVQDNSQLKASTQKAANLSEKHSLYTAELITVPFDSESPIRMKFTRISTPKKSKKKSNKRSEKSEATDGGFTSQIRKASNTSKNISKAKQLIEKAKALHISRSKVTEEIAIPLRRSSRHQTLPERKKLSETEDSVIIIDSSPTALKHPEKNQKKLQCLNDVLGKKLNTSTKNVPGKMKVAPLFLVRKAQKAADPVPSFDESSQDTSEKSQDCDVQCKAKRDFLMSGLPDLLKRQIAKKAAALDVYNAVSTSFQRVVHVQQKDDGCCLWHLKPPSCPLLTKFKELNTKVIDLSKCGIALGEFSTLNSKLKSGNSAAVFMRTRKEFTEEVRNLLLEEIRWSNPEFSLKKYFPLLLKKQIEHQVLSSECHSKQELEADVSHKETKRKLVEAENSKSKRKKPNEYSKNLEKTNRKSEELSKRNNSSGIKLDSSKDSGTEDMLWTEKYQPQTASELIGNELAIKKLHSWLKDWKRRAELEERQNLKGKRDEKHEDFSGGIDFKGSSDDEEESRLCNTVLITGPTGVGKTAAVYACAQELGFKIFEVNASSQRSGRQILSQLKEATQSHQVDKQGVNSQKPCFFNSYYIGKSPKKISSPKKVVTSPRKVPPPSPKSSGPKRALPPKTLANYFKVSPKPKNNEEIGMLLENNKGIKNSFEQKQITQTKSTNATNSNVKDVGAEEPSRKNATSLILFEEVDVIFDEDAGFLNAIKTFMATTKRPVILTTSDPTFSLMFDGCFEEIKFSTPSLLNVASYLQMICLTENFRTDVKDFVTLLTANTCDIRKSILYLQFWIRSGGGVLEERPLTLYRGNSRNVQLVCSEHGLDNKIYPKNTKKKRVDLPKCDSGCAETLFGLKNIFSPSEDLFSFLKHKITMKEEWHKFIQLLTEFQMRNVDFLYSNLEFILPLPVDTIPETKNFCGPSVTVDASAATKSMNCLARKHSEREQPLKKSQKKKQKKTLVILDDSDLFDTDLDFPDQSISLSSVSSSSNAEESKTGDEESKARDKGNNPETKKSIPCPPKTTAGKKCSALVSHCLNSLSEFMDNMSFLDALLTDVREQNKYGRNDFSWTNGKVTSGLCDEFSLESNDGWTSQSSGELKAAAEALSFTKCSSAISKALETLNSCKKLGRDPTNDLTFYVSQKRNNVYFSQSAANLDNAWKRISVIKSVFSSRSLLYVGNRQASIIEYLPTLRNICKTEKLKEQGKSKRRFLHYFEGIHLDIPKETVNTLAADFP
Chain of Chromobox protein homolog 1 (Homo sapiens) (P83916 whole entry, looked up): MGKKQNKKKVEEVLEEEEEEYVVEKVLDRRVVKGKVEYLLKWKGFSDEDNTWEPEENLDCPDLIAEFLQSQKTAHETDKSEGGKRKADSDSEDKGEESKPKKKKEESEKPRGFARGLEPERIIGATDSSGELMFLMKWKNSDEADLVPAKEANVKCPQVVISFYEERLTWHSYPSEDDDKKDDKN
Chain of M-phase phosphoprotein 8 (Homo sapiens) (Q99549 whole entry, looked up): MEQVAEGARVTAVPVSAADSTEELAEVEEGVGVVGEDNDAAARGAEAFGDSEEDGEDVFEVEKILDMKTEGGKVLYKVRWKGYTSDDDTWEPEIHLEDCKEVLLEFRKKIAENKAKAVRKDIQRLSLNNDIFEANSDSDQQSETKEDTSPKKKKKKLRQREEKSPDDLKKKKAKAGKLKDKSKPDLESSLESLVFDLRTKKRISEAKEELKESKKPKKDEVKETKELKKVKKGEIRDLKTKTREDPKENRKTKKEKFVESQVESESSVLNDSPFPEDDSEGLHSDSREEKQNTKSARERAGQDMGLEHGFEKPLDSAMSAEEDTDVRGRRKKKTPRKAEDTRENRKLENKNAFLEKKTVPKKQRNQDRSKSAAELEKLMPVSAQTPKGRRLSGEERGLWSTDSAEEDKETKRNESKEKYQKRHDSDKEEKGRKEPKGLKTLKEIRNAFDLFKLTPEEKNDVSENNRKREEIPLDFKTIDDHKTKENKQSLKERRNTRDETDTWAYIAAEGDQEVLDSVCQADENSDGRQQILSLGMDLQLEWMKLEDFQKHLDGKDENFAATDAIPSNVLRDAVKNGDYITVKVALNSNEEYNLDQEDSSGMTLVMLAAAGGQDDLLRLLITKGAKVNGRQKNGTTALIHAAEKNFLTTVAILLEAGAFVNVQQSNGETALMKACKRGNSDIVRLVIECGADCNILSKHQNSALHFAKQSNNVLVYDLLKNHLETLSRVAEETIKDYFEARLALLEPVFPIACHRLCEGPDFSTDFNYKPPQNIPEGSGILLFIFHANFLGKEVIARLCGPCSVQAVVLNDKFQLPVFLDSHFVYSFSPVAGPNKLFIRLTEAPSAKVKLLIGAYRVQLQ
Chain of D(1A) dopamine receptor (Homo sapiens) (P21728 whole entry, looked up): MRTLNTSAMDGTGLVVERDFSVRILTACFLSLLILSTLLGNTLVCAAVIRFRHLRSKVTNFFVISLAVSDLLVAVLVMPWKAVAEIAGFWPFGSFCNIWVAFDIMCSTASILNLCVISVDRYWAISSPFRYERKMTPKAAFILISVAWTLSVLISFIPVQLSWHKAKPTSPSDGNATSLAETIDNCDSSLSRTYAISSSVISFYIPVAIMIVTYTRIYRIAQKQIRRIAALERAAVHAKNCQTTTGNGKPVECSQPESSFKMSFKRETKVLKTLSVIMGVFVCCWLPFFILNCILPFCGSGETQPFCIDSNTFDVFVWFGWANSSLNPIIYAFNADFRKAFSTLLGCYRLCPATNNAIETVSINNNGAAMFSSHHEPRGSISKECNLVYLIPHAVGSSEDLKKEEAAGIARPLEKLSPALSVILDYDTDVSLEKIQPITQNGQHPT

As to `CCn1cc(C(=O)O)c(=O)c2cc(F)c(N3CCNC(C)C3)c(F)c21` (configuration not stated), the Potency result in [1], in experiment [2], in experiment [6], in experiment [7], in [8] and in experiment [9] was “inactive” throughout. Also, the Potency entry in [10], in experiment [11] and in experiment [17] was “inactive” each time. Further, the molecule was classed as inactive in [3], in [4], in experiment [5], in experiment [12], in experiment [13] and in experiment [14]. Moreover, the call in experiment [15] and in experiment [16] was inactive. Further, in experiment [11], the viability change was -3.76%.
`C1COC(NC(C2CC2)C2CC2)=N1`: the Potency entry in experiment [1], in [6], in experiment [7], in experiment [8], in experiment [9] and in experiment [10] was “inactive” each time. For the same molecule, the Potency entry in experiment [11] and in experiment [17] was “inactive” in each case. Further, the call in experiment [3], in experiment [4], in experiment [5], in experiment [12], in [13] and in experiment [14] was inactive. Also, the call in [19] and in experiment [15] was inactive. Besides, in experiment [18], the activation is -0.312% (inactive). In addition, the viability change in experiment [11] is -3.72%.
In the case of `CCc1ccc(CCOc2ccc(CC3SC(=O)NC3=O)cc2)nc1` (configuration not stated), the result in experiment [20] was inactive. For the same molecule, in [17], the Potency entry was “inactive”.
`Nc1ncnc2nc(-c3ccc(N4CCOCC4)nc3)cc(-c3cccc(Br)c3)c12`: the Potency entry in [1], in experiment [6], in [7], in [8] and in experiment [9] was “inactive” in each case. Further, the molecule was classed as inactive in experiment [3], in experiment [12], in experiment [19] and in [15]. In [10], the Potency is 4.11 µM (active).
For the molecule `Cc1ccc(N(CC2=NCCN2)c2cccc(O)c2)cc1`, the Potency result in [1], in [6], in experiment [7], in experiment [9], in experiment [11] and in experiment [17] was “inactive” each time. Also, the call in experiment [3], in experiment [4], in experiment [5], in experiment [12], in experiment [13] and in [14] was inactive. Further, the call in experiment [19] and in experiment [15] was inactive. Besides, the viability change in experiment [11] turned out to be 4.38%.
`CCCc1nn(C)c2c(=O)[nH]c(-c3cc(S(=O)(=O)N4CCN(C)CC4)ccc3OCC)nc12`: the outcome in experiment [20] was inactive. Further, in [17], the Potency entry is “inactive”.
Consider `OC(CN1CCC(Cc2ccc(F)cc2)CC1)c1ccc(Cl)cc1` (configuration not stated), for which the Potency result in experiment [1], in experiment [2], in [7], in [9], in experiment [10] and in experiment [11] was “inactive” throughout. For the same molecule, the Potency result in [17] is “inactive”. In addition, the molecule was classed as inactive in experiment [3], in experiment [4], in [20], in [12], in experiment [13] and in experiment [14]. Further, the result in experiment [19] and in experiment [15] was inactive. The activation in experiment [18] was -3.12% (inactive). For the same molecule, in experiment [11], the viability change was -17.6%.
Consider `Cc1cccc(-c2[nH]c(C(C)(C)C)nc2-c2ccc3nccnc3c2)n1`, for which the Potency entry in experiment [1], in experiment [2], in experiment [6], in [7], in experiment [8] and in experiment [9] was “inactive” each time. Further, the outcome in experiment [3], in [12], in experiment [19] and in experiment [15] was inactive.
Consider `CCOC(=O)C1=C[C@]2(CC)CCCN3CCc4c(n1c1ccccc41)[C@@H]32`, for which the Potency entry in experiment [1], in experiment [6], in [9] and in experiment [11] was “inactive” in each case. Besides, the result in experiment [3], in experiment [4], in experiment [5], in [12], in experiment [13] and in [14] was inactive. Further, the call in [19] and in experiment [15] was inactive. For the same molecule, the Potency in [7] was 3.26 µM (active). Further, the activation in experiment [18] is 0.0625% (inactive). The viability change in experiment [11] is -5.34%.
